M1 antag: M1 muscarinic receptor (rat) antagonism | P08482 | CHO-M1 cells, Fluo-4 calcium, ACh EC80 antagonist mode; active compounds read low | B-score at 10 µM | actives 3.4% (n = 64,000) | AID 628;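 active = calcium fluorescence response, raw or row-and-column corrected B-score, differing from the plate sample mean either way at a set confidence level, mostly lower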
M1 agonist: activates the M1 muscarinic receptor. CHO-M1 cells, Fluo-4 calcium fluorescence, agonist mode; active compounds read high. B-score at 10 µM. actives 3% (n = 64,000);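 active = fluorescence rise, raw or as B-score row- and column-corrected plate score, outside the 99.7% band of its plate's samples, either direction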
Cav32 inh: inhibitors of human Cav3.2 T-type calcium channel. actives 4% (n = 100,000). B-score at 10 µM. AID 449739. Cav3.2-expressing cells, Fluo-4 calcium fluorescence FDSS; active compounds read low;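 active = single-dose well whose peak fluorescence ratio is a statistical outlier from its plate by either plate-standardised score or position-corrected B-score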
HER2 expr 66K: inhibitors of human Her2 kinase expression; P04626; actives 0.69% (n = 65,000); SKBR-3 HER2 protein level, AlphaScreen, 18-24 h; active compounds read low; HER2 level % of control, % at 10 µM; AID 645;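 active = HER2 level under 5% of the carrier-only control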;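 also: 100% = DMSO carrier and 0% = 500 nM PU-H71 HSP90 inhibitor; lower value means stronger loss of Her2 protein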
Target sequence (P04626 whole entry, looked up): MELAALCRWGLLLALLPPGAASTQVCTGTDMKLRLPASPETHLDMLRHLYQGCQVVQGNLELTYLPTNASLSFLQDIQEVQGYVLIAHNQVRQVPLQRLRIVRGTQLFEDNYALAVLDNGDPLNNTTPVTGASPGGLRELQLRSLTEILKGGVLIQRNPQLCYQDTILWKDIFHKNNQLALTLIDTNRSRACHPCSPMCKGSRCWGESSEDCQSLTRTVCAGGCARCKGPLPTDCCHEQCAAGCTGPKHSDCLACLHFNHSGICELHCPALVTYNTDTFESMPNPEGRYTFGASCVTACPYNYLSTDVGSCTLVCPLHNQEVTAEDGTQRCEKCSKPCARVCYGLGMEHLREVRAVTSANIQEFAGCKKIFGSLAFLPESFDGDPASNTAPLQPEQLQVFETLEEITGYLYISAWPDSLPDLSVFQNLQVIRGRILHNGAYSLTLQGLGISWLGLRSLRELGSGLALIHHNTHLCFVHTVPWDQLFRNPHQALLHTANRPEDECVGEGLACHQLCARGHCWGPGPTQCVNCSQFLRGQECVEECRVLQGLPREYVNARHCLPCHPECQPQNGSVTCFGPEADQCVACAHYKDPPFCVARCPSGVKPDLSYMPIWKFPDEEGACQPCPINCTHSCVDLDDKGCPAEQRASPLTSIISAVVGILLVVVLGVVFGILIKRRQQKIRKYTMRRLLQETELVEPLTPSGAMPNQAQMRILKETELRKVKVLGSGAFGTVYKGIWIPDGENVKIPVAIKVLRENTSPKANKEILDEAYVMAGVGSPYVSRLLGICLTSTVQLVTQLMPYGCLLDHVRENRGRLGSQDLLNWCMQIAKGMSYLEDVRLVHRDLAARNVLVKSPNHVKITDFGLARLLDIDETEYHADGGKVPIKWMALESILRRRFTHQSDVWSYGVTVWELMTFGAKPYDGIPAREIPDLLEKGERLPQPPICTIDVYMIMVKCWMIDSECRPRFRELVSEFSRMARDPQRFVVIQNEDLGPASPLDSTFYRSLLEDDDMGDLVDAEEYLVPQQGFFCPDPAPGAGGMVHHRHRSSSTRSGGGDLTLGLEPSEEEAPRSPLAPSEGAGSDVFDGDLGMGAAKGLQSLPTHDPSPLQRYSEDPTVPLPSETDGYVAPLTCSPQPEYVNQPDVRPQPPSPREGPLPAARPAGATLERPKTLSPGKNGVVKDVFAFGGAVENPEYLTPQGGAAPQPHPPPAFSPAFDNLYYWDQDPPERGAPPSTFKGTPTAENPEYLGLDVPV
PLAP activator: activators of human placental alkaline phosphatase; purified PLAP enzyme, luminescent substrate read-out; active compounds read high; activation fold at 20 µM; actives 1.2% (n = 96,000); AID 696; in the data active = activation fold above about 2
M1 antag conf: confirmation of rat M1 muscarinic receptor antagonists; shares compounds with M1 antag; CHO-M1 cells, Fluo-4 calcium, ACh EC80 antagonism; active compounds read low; calcium response (max-min fluorescence) at 10 µM; actives 43% (n = 1,700); AID 677;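 active = calcium response below the same-plate mean of wells given acetylcholine alone at its 80%-effect dose, minus 3 SD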;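 also: raw fluorescence intensity difference in arbitrary instrument units and not normalized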
mGluR4 antag: selectivity test for M1 antagonists: human mGluR4 receptor. CHO-mGluR4 calcium flux, Fluo-4 fluorescence, glutamate EC80; active compounds read low. AID 678. fluorescence response (max-min) at 10 µM. shares compounds with M1 antag. actives 0.9% (n = 1,700);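 active = fluorescence response below the plate's average for near-maximal glutamate wells, less 3 SD of those wells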;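 also: raw unnormalized fluorescence span taken in the window right after glutamate addition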
Active calls of the source: *; nt = no result given. An excerpt weighted towards active compounds, which were near 7.9% of everything screened.

SMILES	M1 antag	M1 agonist	Cav32 inh	HER2 expr 66K	PLAP activator	M1 antag conf	mGluR4 antag
Cc1cccc(CCN2CCC(C(=O)c3ccc(NS(C)(=O)=O)cc3)CC2)n1	nt	nt	-0.8	nt	nt	nt	nt
CCOc1ccc(-c2noc(CCC(=O)O)n2)cc1	-0.87*	-0.66	0.59	101	0.9	638	240
COCCOC(=O)C1=C(C)NC2=C(C(=O)CCC2)C1c1ccc(N(C)C)cc1 (centres undefined)	-0.046	1.5	0.97	127	1.5	nt	nt
COC(=O)Nc1ccc2c(c1)N(C(=O)CCN1CCOCC1)c1ccccc1S2	-5.2*	-0.29	1	101	1.7	495*	248
O=C1CC(Cc2ccc(Cl)cc2)C(=O)N1c1ccncc1 (centres undefined)	nt	nt	0.42	nt	nt	nt	nt
COC(=O)c1ccc(C2c3c(n[nH]c3C)C(=O)N2c2ccc(C)cc2)cc1 (centres undefined)	-1*	-0.52	-0.25	102	2.3*	450*	206
O=C(O)c1cnc(-c2ccccc2)nc1Sc1ccc(Cl)cc1Cl	nt	nt	-0.99	nt	1.2	nt	nt
CC(C)Cn1c(SCC(=O)N2CCN(S(=O)(=O)c3ccccc3)CC2)nc2ccccc21	-2.6*	2.4	-2.5	102	1.5	348*	198
CCCSc1nnc2c(n1)OC(c1cccn1C)N(C(C)=O)c1ccccc1-2 (centres undefined)	-10*	0.28	1.5	81	1.1	23*	229
CCn1c2ccccc2c2cc(NS(=O)(=O)c3ccccc3C)ccc21	nt	nt	nt	nt	0.8	nt	nt
Cc1ccc(C(=O)C2CCN(CC(=O)NC3CCCCC3)CC2)cc1	-4.6*	-1.3	-0.14	77	1.6	545*	222
CCCn1nnc(NC(=O)c2cccc(OCc3ccccc3)c2)n1	nt	nt	-1.3	nt	0.9	nt	nt
COc1ccc(C(CNC(=O)c2ccc(S(=O)(=O)N3CCOCC3)cc2)N2CCCCC2)cc1 (centres undefined)	-3.2*	-0.69	1.5	96	nt	576	186
O=C(Nc1cccc(Cl)c1)ON=C1c2ccccc2-c2ccccc21	nt	nt	-0.091	nt	1.2	nt	nt
Cc1ccc(C(=O)Nc2ccon2)cc1S(=O)(=O)N1CCCC1	nt	nt	0.14	nt	0.8	nt	nt
COc1ccc(CCNC(=O)CSc2nc3cc(Cl)ccc3o2)cc1OC	nt	nt	0.055	nt	0.8	nt	nt
CN(Cc1ccccc1)Cc1nc2c(c(=O)n(C)c(=O)n2C)n1Cc1ccc(F)cc1	-2.6*	0.3	-4.3*	129	1.5	657	223
COc1ccccc1NC(=S)NNC(=O)c1ccc(Cl)cc1Cl	nt	nt	-2.9	nt	nt	nt	nt
CCCCCCCCCCCCN1[C@@H](CC(C)=O)c2cc(C(F)(F)F)ccc2S1(=O)=O	nt	nt	0.57	nt	nt	nt	nt
Fc1ccccc1OCCSc1nnnn1-c1ccccc1	nt	nt	-3.1	91	0.8	nt	nt
CS(=O)(=O)Nc1ccccc1C(=O)Nc1cccc(Cl)c1	-2.5*	1.6	-0.62	74	1.2	627	187
COc1cccc(NC(=O)CSc2nnc(-c3ccc(C)cc3)o2)c1	0.093	0.72	-0.11	90	1	nt	nt
Oc1c(CN2CCCCC2)cc(COCc2ccccc2)c2cccnc12	-5.4*	-0.46	0.15	54	1.8	410*	272
CN(c1ccc(C(=O)N2CCOCC2)cc1[N+](=O)[O-])C1CCCCC1	nt	nt	-1.4	nt	1.2	nt	nt
O=C(CSc1n[nH]c(-c2cccs2)n1)N1CCCc2ccccc21	nt	nt	-0.0081	nt	1.1	nt	nt
SMILES	M1 antag	M1 agonist	Cav32 inh	HER2 expr 66K	PLAP activator	M1 antag conf	mGluR4 antag
COc1ccc(CCNC(=O)CSC2=Nc3ccccc3C3=NC(C(C)C)C(=O)N23)cc1OC (centres undefined)	-3.5*	-1.4	nt	133	1.1	565	228
CC(=O)NC1C(=O)N(C)c2ccc(Br)cc21 (centres undefined)	nt	nt	1.1	nt	1.2	nt	nt
CSc1nc(NCc2ccco2)c2c3c(sc2n1)CN(C)CC3	-2.8*	1.7	1.3	84	nt	711	250
OCC[C@@H]1C[C@H](O)[C@@H](O)[C@]2(CCCO2)O1	nt	nt	-0.075	nt	nt	nt	nt
Cc1nnc(SCC(=O)c2cc(C)n(-c3c(C)n(C)n(-c4ccccc4)c3=O)c2C)s1	-1.5	0.93	1.1	159	1.6	nt	nt
Cn1c(=O)n(-c2cccc(Cl)c2)c(=O)c2c3c(sc21)COC(C)(C)C3	nt	nt	1.1	nt	1	nt	nt
CC1CCN(C(=S)c2ccc3c(c2)OCO3)CC1	nt	nt	1.4	nt	1	nt	nt
CC1(C)CC(=O)C2=C(C1)Nc1ccccc1NC2c1nc2ccccc2[nH]1 (centres undefined)	0.54	1.2	-0.44	121	1	nt	nt
COc1cccc(CC(=O)NCC2COc3ccccc3O2)c1OC (centres undefined)	-12*	0.34	0.21	103	1.2	701	230
CCN(CC)c1ccc(C2C(C(=O)OCCOC(C)C)=C(C)NC3=C2C(=O)CCC3)cc1 (centres undefined)	-11*	-0.059	-2.5	89	1.8	144*	236
COc1ccc(NC2c3ccccc3C(=O)N2Cc2ccco2)cc1OC (centres undefined)	0.92	0.45	0.34	83	0.9	nt	nt
COc1ccc(CN2CC[C@H]3C=CC[C@@H](C(=O)Nc4ccc(Cl)c(C(F)(F)F)c4)[C@H]3C2=O)cc1OC	nt	nt	-2.7	nt	nt	nt	nt
Cc1ccc(Nc2nc(N)nc(CN3CCN(Cc4ccc5c(c4)OCO5)CC3)n2)cc1	-3.5*	0.85	-2.4	105	1.5	524	211
Cc1nnc(SCC(=O)N2CCC(Cc3ccccc3)CC2)n(N)c1=O	-3*	-0.11	-0.43	108	1.3	559	231
Cc1ccc(S(=O)(=O)NCCCC(=O)C=[N+]=[N-])cc1	-3.3*	-0.66	-0.4	100	1.1	610	240
COc1ccccc1NS(=O)(=O)c1cc(C(=O)NCCN2CCOCC2)ccc1Cl	-0.49	0.75	0.88	129	1.1	nt	nt
Cc1nc2sccn2c(=O)c1CCN1CCC(=C(c2ccccc2)c2ccc(F)cc2)CC1	-10*	0.65	-4.2	90	nt	138*	209
CCOC(=O)c1oc2ccc(CNCCO)c(Cl)c2c1C	-1.9*	-0.76	0.19	97	1.5	519*	212
CCOC(=O)c1[nH]c2ccc(OC)cc2c1NC(=O)CCN1CCCC(C)C1 (centres undefined)	-3.6*	0.15	-0.008	101	1.2	370*	242
O=C(NCCCN1CCN(Cc2ccccc2)CC1)C1CCN(c2nnc(-n3cccc3)s2)CC1	-6.9*	0.05	0.47	84	1.8	419*	181
